Sampled rows, rich in hits. Any-hit rate of the full collection: about 19%.
TDP1 cell noCPT – qHTS for Inhibitors of human tyrosyl-DNA phosphodiesterase 1 (TDP1): qHTS in cells in absence of CPT. AID 686978, 2013. hit rate 15% among 420,000. Potency, µM (series often up to 46.2 µM), without a hit: at the top dose activity change, negative = growth inhibition, most hits filed as inhibitors. DT40 Tdp1-/- hTDP1 cells, no CPT, ATP luminescence, 48 h; further: potency means the concentration at half of the fitted maximal effect; nearly all actives have a fitted effect of over 55% in size
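No-CPT arm: Tdp1-/-;hTDP1 DT40 cells (400/well) plus compounds, incubated ≥48 hr at 37 °C. Readout CellTiter-Glo luminescence.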
TDP1 cell CPT – qHTS for Inhibitors of human tyrosyl-DNA phosphodiesterase 1 (TDP1): qHTS in cells in presence of CPT; chicken DT40 Tdp1-/-;hTDP1 cells + 20 nM CPT, ATP luminescence, 48 h; Potency, µM (doses to about 46.2 µM), for the others: top-dose activity change, negative = growth inhibition, usual class: inhibitors; hit rate 12% among 420,000; AID 686979, 2013; further: potency means the concentration at half of the fitted maximal effect; nearly all actives have a fitted effect of over 55% in size
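Chicken DT40 Tdp1-/- cells complemented with human TDP1, 400 cells/well, exposed to compounds plus 20 nM camptothecin for at least 48 h at 37 C; viability read as ATP content by CellTiter-Glo luminescence.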
HT1080 IDH1KD tx – qHTS for induction of synthetic lethality in tumor cells producing 2HG: qHTS for the HT-1080-IDH1KD cell line | HT-1080 IDH1 knockdown viability, ATP luminescence, 48 h | Potency, µM (highest dose often 46.1 µM), inactives show top-dose activity, negative = toxicity, actives largely listed as cytotoxic | hit rate 2% among 360,000;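 further: potency means the concentration at half of the fitted maximal effect; 0% = DMSO wells and -100% = cell-free medium wells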
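Knockdown cells (IDH1KD HT-1080) received compounds 2 h after plating at 750 cells/well and were kept 48 h at 37 °C in 5% FBS RPMI. A CellTiter-Glo luminescence read gave % activity for curve fitting.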
IL-1B inflam inh – qHTS for Inhibitors of Inflammasome Signaling: IL-1-beta AlphaLISA Primary Screen | THP-1 LPS/ATP IL-1B secretion, AlphaLISA, 16 h; hits give low values | activity change, % at 57.5 µM | hit rate 4.7% among 360,000 | AID 743279, 2014; in the data active means activity change below about -50%; inconclusive means mostly about -30% to -49%
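Secreted IL-1B measured by AlphaLISA bead assay after 16 h compound exposure of THP-1 cells; compounds (final up to 57.5 uM) added 1 h before LPS (250 ng/mL) and ATP (1.25 mM) stimulation; lower signal means less secretion.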
ELG1 repair inh – qHTS screen for small molecules that inhibit ELG1-dependent DNA repair in human embryonic kidney (HEK293T) cells expressing luciferase-tagged ELG1; HEK293T ELG1-luciferase reporter, luminescence, 16 h; DNA damage induced by 5-fluorouridine; Potency, µM (doses to about 46.1 µM), for inactives: at the top dose activity change, negative = inhibition, most hits filed as inhibitors; hit rate 2.3% among 330,000; AID 504467, 2011; further: potency means the concentration at half of the fitted maximal effect; nearly all actives have a fitted effect of over 55% in size
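Cells (2,000 per well) received 5-fluorouridine plus test compound or DMSO and were incubated 16 hr at 37 °C, 5% CO2. Luciferase activity was read by luminescence 30 min after ONE-Glo addition; signal suppression marked inhibition of damage-induced ELG1 function.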
HT1080-NT tox – qHTS for induction of synthetic lethality in tumor cells producing 2HG: qHTS for the HT-1080-NT fibrosarcoma cell line; Potency, µM (titrated, usually from 46.1 µM), inactives show at the top dose activity, negative = less viability, hits mostly cytotoxic; AID 686970, 2013; HT-1080-NT fibrosarcoma viability, CellTiter-Glo ATP luminescence, 48 h; hit rate 1.6% among 360,000;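 further: NT is the 2HG producing partner of a matched IDH1 knockdown line; potency means the concentration at half of the fitted maximal effect; 0% = DMSO-treated cells and -100% = media-only wells without cells; nearly all actives have a fitted effect of over 55% in size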
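Viability by CellTiter-Glo luminescence after 48 h compound exposure at 37C of HT-1080-NT cells (750/well, RPMI, 5% FBS). % activity scaled between DMSO wells and medium-only wells, then curve-fitted and categorized by curve class.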
The depositor's hits bear a star; ? = inconclusive; . = no result given; [ ] = remark or other dose. Unless noted, the call rests on the fitted dose curve; in most records, active means well fitted curve in the direction sought with a large enough effect; inconclusive means small, poorly fitted or top-dose-only effect, or another doubt; inactive means no such curve, though single readings can be large; an effect the other way counts as inactive or inconclusive. Unless noted, on the % scale 0 is the no-effect control and ±100 the full control effect.

SMILES	TDP1 cell noCPT	TDP1 cell CPT	HT1080 IDH1KD tx	IL-1B inflam inh	ELG1 repair inh	HT1080-NT tox
OC[C@@H](O)[C@@H](O)[C@H](O)[C@H](O)CO	-1%	-2%	19%	13	2%	29%
CCNC(=O)C1(C)CCN1CCC(=O)c1ccc(C)cc1 (stereo not drawn)	16µM*	21µM*	15%	0	.	14%
O=S(=O)(c1ccc(Br)cc1)N1CCN(c2ccc3nnc(-c4ccccc4)n3n2)CC1	21µM*	18µM*	7%	14	-9%	2%
Cc1nc2scc(C)n2c(=O)c1S(=O)(=O)NCC1CCN(Cc2ccc(F)cc2)CC1	14%	2%	12%	41	11%	5%
CCC/C=C(\CCC)C(NC(=O)OCC(C)C)c1ccc(C(=O)OC)cc1 (stereo not drawn)	15µM*	23µM*	-12%	-4	12%	-2%
CCOC(=O)N/N=C/c1ccc(N(CC)CC)cc1O	5.8µM*	8.2µM*	9.2µM*	8	?	?
COc1ccc(NC(=O)c2ccco2)cc1NC(=O)COc1ccccc1Cl	?	6.5µM*	.	.	.	.
COc1ccc(C(=O)Nc2ccc3c(c2)OCCO3)cc1	-15%	-28%	?	-15	?	-16%
Cc1ccc(-c2nnc3c4ccccc4c(C)nn23)cc1NC(=O)c1ccccc1Cl	-27%	3%	.	.	.	.
ON/C=N/C(=S)Nc1ncc(C(F)(F)F)cc1Cl	12µM*	15µM*	19%	17	-17%	9%
C[C@H](CO)N1C[C@H](C)[C@@H](CN(C)S(C)(=O)=O)Oc2ccc(NC(=O)Nc3ccc(C(F)(F)F)cc3)cc2C1=O	-12%	?	15%	-10	0%	19%
COc1ccc(CN(C(=O)/C=C/C(=O)c2ccc(OC)cc2O)C(C(=O)NC2CCCCC2)c2ccncc2)cc1 (stereo not drawn)	?	?	-4%	?	16µM*	0%
O=C(O)C1=C[C@H](C2CC2)C[C@H](OCCCCO)O1	-15%	-7%	11%	4	15%	9%
COc1cccc(CCNC(=O)c2cnc3sc(N4CCOCC4)nn3c2=O)c1	?	-26%	.	.	.	.
O=c1c2cc(NC(=S)NC3CCN(Cc4ccccc4)CC3)ccc2nc2n1CCCCC2	15µM*	?	18µM*	-14	-26%	?
N#Cc1cc2c(nc1Cl)CCC2	-14%	0%	0%	39	-6%	-1%
Clc1ccc(CCNc2ncnc3c2nnn3Cc2ccccc2)cc1	?	-22%	?	-21	8%	-5%
N#Cc1ccc(Oc2nc(Nc3ccc(F)cc3)nc(N3CCCC3)n2)cc1	?	?	?	-18	16µM*	-4%
CNc1ncncc1-c1ccccc1C	6%	-16%	.	.	.	.
Cc1ccc(NC(=S)NC(C)CCc2ccccc2)cc1C (stereo not drawn)	?	?	-1%	-23	-6%	-1%
CCc1nc(C)cn1S(=O)(=O)c1cc(Cl)c(OC)cc1Cl	?	?	-3%	24	-1%	-25%
Cn1c(/C(C#N)=C/c2ccccc2Br)nc2ccccc21	12µM*	15µM*	.	.	.	.
Cc1ccccc1NC(=O)C1C2CCCC1C2c1ccccc1 (stereo not drawn)	?	18µM*	-4%	5	20%	0%
O=C(Cn1cnc2c(cnn2-c2ccccc2)c1=O)Nc1cc(S(=O)(=O)N2CCOCC2)ccc1Cl	23µM*	?	-5%	14	23µM*	-5%
Cc1ccc(NC(=O)CSC2=NCCN2)cc1	18µM*	23µM*	1%	-61*	11%	3%
SMILES	TDP1 cell noCPT	TDP1 cell CPT	HT1080 IDH1KD tx	IL-1B inflam inh	ELG1 repair inh	HT1080-NT tox
CC(=O)NC(C)(c1ccccc1)c1nc(-c2cc(F)cc(F)c2)cs1 (stereo not drawn)	?	?	-11%	41	.	-17%
Cc1ccc(-c2nc3ccccc3c(=O)n2O)cc1	-8%	20%	-12%	-8	23%	-23%
CCn1c(=O)n(CC)c2cc(N3CCCC3)c(NC(=O)c3cc(Cl)ccc3OC)cc21	21µM*	16µM*	1%	-64*	18µM*	15%
CC(C(=O)NCC(=O)Nc1ccc(F)c(F)c1F)N1CCN(c2ccc(O)cc2)CC1 (stereo not drawn)	15µM*	?	?	27	?	?
CCc1ccc(NC(=O)Cn2ccn(-c3ccc(C)c(C)c3)c(=O)c2=O)cc1	-17%	0%	.	.	.	.
CCN(CC)c1ccc(NC(=O)c2ccc3c(c2)c(C)c(C)n3C)cc1	18µM*	23µM*	?	-17	?	18µM*
CCCCN(C(=O)c1ccc(S(=O)(=O)N2CCC(C)CC2)cc1)C1CCS(=O)(=O)C1 (stereo not drawn)	?	-27%	13%	-9	-6%	12%
Cc1ccc(-c2nnnn2-c2ccc(C)cc2)cc1	?	?	0%	7	13%	2%
COc1ccc(NC(=O)COC(=O)CCc2ccccc2)c(OC)c1	-27%	-1%	3%	26	?	8%
O=C(CSc1nc2ccccc2o1)N1N=C(c2cccs2)CC1c1ccc(F)cc1 (stereo not drawn)	?	?	-1%	15	-20%	0%
CC(C)c1ccc(CNC(=O)CCc2ccccc2)cc1	?	-21%	1%	19	-13%	-5%
COc1ccc(OC)c(NC(=O)C(C)n2c(=O)c(-c3ccccc3NC(C)=O)nc3ccccc32)c1 (stereo not drawn)	?	23µM*	.	.	.	.
CC(C)c1ccc(NC(=O)C(c2ccc3c(c2)OCO3)N2CCCCC2)cc1 (stereo not drawn)	23µM*	18µM*	-8%	0	9%	-10%
N#Cc1ccc(Oc2c(Cl)cncc2Cl)cc1	-12%	?	-6%	-17	-12%	-12%
